Screening results as filed in PubChem.
Only some compounds are listed: those with a hit (about 10% of all), similar ones and a draw of the others.
G9a inh = G9a (human) methyltransferase inhibition; 8.8% of 350,000 active; Q96KQ7; Potency, µM (titrated, usually from 102 µM), without a hit: top-dose activity, negative = inhibition, actives largely listed as inhibitors; AID 504332; G9a H3K9 monomethylation, AlphaScreen, 2 h; note: potency is the fitted concentration of half-maximal effect; % is set by controls: 0 for no effect and ±100 for the full control effect; nearly all actives have a fitted effect of over 75% in size
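Enzyme 20 nM + cpd, 15 min RT; add b-H3K9 pep 500 nM / SAM 20 uM; 2 h RT; anti-H3K9me1 Ab 0.5 ug/mL + SA donor / anti-rabbit acceptor beads 20 ug/mL each, 10 min; AlphaScreen read.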
Six1-Eya2 inh = Six1/Eya2 interaction inhibition; Q15475+O00167; AlphaScreen GST-Six1/His-Eya2 binding, biochemical; active compounds read low; activity change, % (no concentration beside the values); 0.56% of 360,000 active; AID 651725; in the data active = activity change below about -65%; inconclusive = mostly about -30% to -63%; note: % is set by controls: 0 for no effect and ±100 for the full control effect
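Compounds are tested against tagged Six1 and Eya2 proteins bridged by glutathione donor and nickel acceptor beads; after a one-hour incubation at 37 °C without light, AlphaScreen emission is recorded.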
HP1b binding inh = inhibitors of HP1-beta chromodomain binding to methylated histone tails | Potency, µM (highest dose often 114 µM), for the others: top-dose activity change, negative = inhibition, usual class: inhibitors | 0.56% of 390,000 active | AlphaScreen HP1-beta / biotin-H3K9me3 peptide binding | P83916 | AID 540317; note: potency is the fitted concentration of half-maximal effect; nearly all actives have a fitted effect of over 70% in size
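Compound inhibition of the preformed complex between 50 nM HP1-beta and 50 nM biotinylated H3K9me3 peptide was read by AlphaScreen. Buffer was PBS pH 7.4 with 0.01% Tween-20. Incubations ran 30 min at room temperature, with 10 ug/mL donor/acceptor beads.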
BAZ2B block = blocks human BAZ2B; Q9UIF8; AlphaScreen BAZ2B-H3K14Ac peptide displacement; Potency, µM (top dose mostly 114 µM), without a hit: at the highest dose activity change, negative = inhibition, usual class: inhibitors; 4.4% of 360,000 active; AID 504333; note: potency is the fitted concentration of half-maximal effect; % is set by controls: 0 for no effect and ±100 for the full control effect; nearly all actives have a fitted effect of over 60% in size
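Compounds, titrated to a top concentration of 110 uM, were incubated 30 min at room temperature with preformed BAZ2B/acetyl-K14 H3 peptide complex (50 nM each). Proximity signal was measured by AlphaScreen after 20 min with beads.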
JMJD2A Tudor inh = inhibitors of human JMJD2A Tudor domain; AID 504339; 4.4% of 390,000 active; AlphaScreen JMJD2A-Tudor / H3K4me3 peptide binding; Potency, µM (series often up to 114 µM), for inactives: at the top dose activity change, negative = inhibition, most hits filed as inhibitors; O75164; note: potency is the fitted concentration of half-maximal effect; % is set by controls: 0 for no effect and ±100 for the full control effect; nearly all actives have a fitted effect of over 50% in size
Target sequence (O75164 whole entry, looked up, the tested form may be a part): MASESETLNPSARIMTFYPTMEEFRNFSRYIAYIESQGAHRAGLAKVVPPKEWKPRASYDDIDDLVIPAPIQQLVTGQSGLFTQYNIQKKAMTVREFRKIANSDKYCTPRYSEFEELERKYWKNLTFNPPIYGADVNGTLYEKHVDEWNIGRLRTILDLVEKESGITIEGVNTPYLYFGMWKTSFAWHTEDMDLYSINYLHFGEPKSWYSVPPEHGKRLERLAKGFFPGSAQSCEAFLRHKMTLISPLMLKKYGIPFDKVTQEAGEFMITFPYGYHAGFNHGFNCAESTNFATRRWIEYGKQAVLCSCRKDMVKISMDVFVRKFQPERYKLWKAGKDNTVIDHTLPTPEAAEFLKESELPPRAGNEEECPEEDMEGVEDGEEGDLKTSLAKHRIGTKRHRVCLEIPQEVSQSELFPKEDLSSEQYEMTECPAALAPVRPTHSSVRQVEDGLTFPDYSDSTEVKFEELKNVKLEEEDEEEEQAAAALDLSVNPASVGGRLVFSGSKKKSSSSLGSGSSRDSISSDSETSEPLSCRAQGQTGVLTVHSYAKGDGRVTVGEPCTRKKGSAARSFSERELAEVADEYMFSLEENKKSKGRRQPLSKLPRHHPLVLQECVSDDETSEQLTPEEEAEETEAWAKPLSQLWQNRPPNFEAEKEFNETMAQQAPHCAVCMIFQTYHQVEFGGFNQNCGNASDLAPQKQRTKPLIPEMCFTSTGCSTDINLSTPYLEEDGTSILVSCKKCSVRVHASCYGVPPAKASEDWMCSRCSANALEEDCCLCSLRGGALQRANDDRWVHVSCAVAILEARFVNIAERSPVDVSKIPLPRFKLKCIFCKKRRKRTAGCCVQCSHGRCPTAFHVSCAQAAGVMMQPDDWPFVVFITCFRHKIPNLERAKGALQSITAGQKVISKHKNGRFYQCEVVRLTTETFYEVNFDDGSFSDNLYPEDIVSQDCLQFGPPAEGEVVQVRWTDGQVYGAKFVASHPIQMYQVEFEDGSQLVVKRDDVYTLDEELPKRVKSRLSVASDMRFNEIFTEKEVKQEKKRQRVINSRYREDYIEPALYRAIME
CtBP-E1A blk = CtBP/E1A binding inhibition. AlphaScreen GST-E1A/His-CtBP binding, 1536-well; active compounds read low. activity change, % (concentration not given with the values). 0.49% of 340,000 active. AID 651724; in the data active = activity change below about -65%; inconclusive = mostly about -30% to -63%; note: % is set by controls: 0 for no effect and ±100 for the full control effect
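GST-E1A and His-tagged CtBP (125 nM each as 5X stock) were preincubated with pin-transferred compound for 2 h at 37 °C in the dark, then glutathione donor and nickel acceptor beads were added for 1 h before AlphaScreen reading.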
* hit, by the source's call; [ ] = another dose, or the depositor's remark. Unless noted, calls come from the whole dose curve; as a rule, active = well fitted inhibition curve with a large enough effect; inconclusive = small, poorly fitted or top-dose-only effect; inactive = no such curve, though single readings can be large or run the other way.

Screening CCCC(c1nnnn1CCc1ccccc1)N1CCC(C(N)=O)CC1 (centres undefined) returned G9a inh -4%[59 µM], Six1-Eya2 inh 8, HP1b binding inh 28%, BAZ2B block -1%, JMJD2A Tudor inh 4% and CtBP-E1A blk -2.
For Cc1ccc(NC2c3ncccc3C(=O)N2Cc2ccc(F)cc2)cc1 (centres undefined) the results were G9a inh inconclusive, Six1-Eya2 inh -1, HP1b binding inh 15%, BAZ2B block -36%, JMJD2A Tudor inh -22% and CtBP-E1A blk 1.
COC(=O)c1ccc(CSc2nnc3n(Cc4ccccc4OC)c(=O)c4ccccc4n23)o1 was read as G9a inh 45µM*, Six1-Eya2 inh -1, HP1b binding inh 10%, BAZ2B block -32%, JMJD2A Tudor inh -23% and CtBP-E1A blk 0.
For COc1ccc(C(=O)CSc2nnc(CCc3ccccc3)n2-c2ccccc2)cc1 the results were G9a inh 40µM*, Six1-Eya2 inh -2, HP1b binding inh 17%, BAZ2B block -1%, JMJD2A Tudor inh 56µM* and CtBP-E1A blk -6.
Screening COc1cc(NC(=S)NC(C)(C)C)c(OC)cc1Cl returned G9a inh inconclusive, Six1-Eya2 inh -2, HP1b binding inh -7%, BAZ2B block -37%, JMJD2A Tudor inh inconclusive and CtBP-E1A blk -2.
Screening COc1cc(/C=N/NC(N)=O)ccc1OCC(=O)N1C(C)CCCC1C (centres undefined) returned G9a inh 17%, Six1-Eya2 inh -2, HP1b binding inh 7%, BAZ2B block -7%, JMJD2A Tudor inh -6%[57.1 µM] and CtBP-E1A blk 1.
Screening Brc1cc2c(cc1/C=N/Nc1nc3ccccc3s1)OCO2 returned G9a inh 25%, Six1-Eya2 inh -1, HP1b binding inh 23%, BAZ2B block 1%, JMJD2A Tudor inh -28% and CtBP-E1A blk 4.
For N#Cc1ccc(C(=O)Nc2cc(S(=O)(=O)Nc3ccc(Cl)cc3)ccc2N2CCCCC2)cc1 the results were G9a inh 7.1µM*, Six1-Eya2 inh 3, HP1b binding inh inconclusive, BAZ2B block -23%, JMJD2A Tudor inh inconclusive and CtBP-E1A blk 6.
`O=C(CCN1C(=O)/C(=C/c2ccc(Cl)cc2)SC1=S)Nc1cccc(C(=O)O)c1` gave G9a inh 45µM*, Six1-Eya2 inh 4, HP1b binding inh -39%, BAZ2B block 32µM*, JMJD2A Tudor inh 50µM* and CtBP-E1A blk 0.
CCN(Cc1ccccc1)C(=O)CCc1nc(CN2CCN(C(=O)c3ccc([N+](=O)[O-])cc3)CC2)no1 was read as G9a inh 79µM*, Six1-Eya2 inh 4, HP1b binding inh 36%, BAZ2B block -33%, JMJD2A Tudor inh -10% and CtBP-E1A blk 5.
O=C(CSc1ccccc1C(=O)O)NC1CCCCCCC1 was read as G9a inh -39%[59 µM], Six1-Eya2 inh 0, HP1b binding inh 62%, BAZ2B block 4%, JMJD2A Tudor inh 4% and CtBP-E1A blk 0.
For COc1ccccc1CNC(=O)C1CCN(C2=NS(=O)(=O)C(c3ccc(C)c(C)c3)=C2C)CC1 the results were G9a inh -3%[59 µM], HP1b binding inh 38%, BAZ2B block 3% and JMJD2A Tudor inh 56µM*.
For Cc1nn(Cc2ccccc2)c(C)c1/C=N/NC(=O)CNc1cccc(C(F)(F)F)c1 the results were G9a inh 9%[59 µM], Six1-Eya2 inh 4, HP1b binding inh 16%, BAZ2B block -37% and JMJD2A Tudor inh -32%.
For CCN(CC)S(=O)(=O)c1ccc2c(c1)nc(SCc1nc3ccsc3c(=O)[nH]1)n2CC the results were G9a inh 35µM*, Six1-Eya2 inh -12, HP1b binding inh 32%, BAZ2B block 12%, JMJD2A Tudor inh -13% and CtBP-E1A blk -22.
For CCOc1cc(/C=C2/SC(=S)N(CC3CCCO3)C2=O)ccc1O (centres undefined) the results were G9a inh -2%, Six1-Eya2 inh -3, HP1b binding inh 27%, BAZ2B block -14% and JMJD2A Tudor inh -22%.
`CCOc1ccc(NC(=O)CN2CCN(c3ccc(F)cc3)CC2)cc1` gave G9a inh 15%, Six1-Eya2 inh -11, HP1b binding inh 11%, BAZ2B block -23%, JMJD2A Tudor inh inconclusive and CtBP-E1A blk 8.
`O=c1c(-c2ccccc2)nc2cncnc2n1Cc1ccccc1` gave G9a inh 12%[0.501 µM].
`COCCNC(=O)C1CCCN(C(=O)Cc2cccc3ccccc23)CC1` (centres undefined) gave Six1-Eya2 inh -2 and CtBP-E1A blk 4.
For C[C@@H]1O[C@@H](O[C@H]2[C@H](Oc3cc(O)c4c(c3)O[C@H](c3ccc(O)cc3)CC4=O)O[C@H](CO)[C@@H](O)[C@@H]2O)[C@H](O)[C@H](O)[C@H]1O the results were G9a inh 45µM*, Six1-Eya2 inh -2, HP1b binding inh 56%, BAZ2B block -16%, JMJD2A Tudor inh -10% and CtBP-E1A blk 4.
Screening O=C(COCc1cc(-c2cccs2)on1)NCc1cccc(Cl)c1 returned G9a inh 20%[59 µM], HP1b binding inh 32%, BAZ2B block 31% and JMJD2A Tudor inh -4%.
O=C(CSc1c2c(nc3ccc(Cl)cc13)CCCC2)N1CCN(c2cccc(Cl)c2)CC1 was read as G9a inh inconclusive, HP1b binding inh 13% and JMJD2A Tudor inh -26%.
COc1ccc(OC)c(NC(=O)CCCc2ccccc2)c1 was read as Six1-Eya2 inh -1, HP1b binding inh 21%, BAZ2B block -7% and JMJD2A Tudor inh -12%.
For COc1ccc(C(=O)Oc2ccc(/C=N/Nc3ccc(Cl)c(C(=O)O)c3)cc2OC)cc1 the results were G9a inh 35µM*, Six1-Eya2 inh -8, HP1b binding inh -11%, BAZ2B block 50µM*, JMJD2A Tudor inh inconclusive and CtBP-E1A blk -13.
O=C(c1ccccc1)N1CCN(c2ccc(NCc3ccc4c(c3)OCO4)cc2)CC1 was read as G9a inh 5µM*, Six1-Eya2 inh -11, HP1b binding inh 45µM*, BAZ2B block 35µM*, JMJD2A Tudor inh 50µM* and CtBP-E1A blk inconclusive.
`COC(=O)c1sc(N2C(=O)C(=O)/C(=C(/O)c3ccc(C)cc3)C2c2ccco2)nc1C` (centres undefined) gave G9a inh inconclusive, Six1-Eya2 inh 4, HP1b binding inh -15%, BAZ2B block -31%, JMJD2A Tudor inh 63µM* and CtBP-E1A blk -8.
Screening Cc1ccc(C(=O)N2CCCC(N3CCN(c4ccccc4C)CC3)C2)c(=O)[nH]1 (centres undefined) returned G9a inh 10%, Six1-Eya2 inh 1, HP1b binding inh inconclusive, BAZ2B block -6%[57.1 µM] and JMJD2A Tudor inh 50µM*.
C=CCNC(=O)COC(=O)c1ccc(Cl)c(S(=O)(=O)N(Cc2ccccc2)c2ccccc2)c1 was read as G9a inh 32µM*, Six1-Eya2 inh -2, HP1b binding inh 35%, BAZ2B block 3%, JMJD2A Tudor inh -23% and CtBP-E1A blk 0.
Screening O=C(Cc1cccs1)NCc1cccc(CNC(=O)Cc2cccs2)c1 returned G9a inh 10%, Six1-Eya2 inh 6, HP1b binding inh 38%, BAZ2B block -14% and JMJD2A Tudor inh -6%.
